PubChem BioAssay (Tox21)
Inconclusive results are not listed. The source made the active and inactive calls. Unless noted, calls come from the whole dose curve.

Columns and labels:
[1] = Nuclear factor erythroid 2-related factor 2/antioxidant responsive element (Nrf2/ARE) small molecule agonists: qHTS cell viability counter screen in human keratinocytes (AID 1919968; active = well fitted curve in the direction sought with a large enough effect in the repeat runs; an effect the other way counts as inactive or inconclusive; note: nearly all actives have a fitted effect of over 55% in size; note: potency is the fitted concentration of half-maximal effect)
Outline: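 Parallel cytotoxicity read: KeratinoSens HaCaT cells, compound treatment 23 h, viability by CellTiter-Fluor fluorescence 1 h post-reagent.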

[2] = molecular target: Gonadotropin-releasing hormone receptor (Homo sapiens) (UniProt P30968); experiment: Human gonadotropin-releasing hormone receptor (GnRHR) small molecule agonists, calcium flux assay in GnRHR-HEK293 cells (AID 1920063); note: nearly all actives have a fitted effect of over 35% in size
Outline: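 Calcium flux, agonist mode, human GnRHR stably integrated in HEK293; dye 1 h at 37 C before compound; Ex/Em=480/540 kinetic read, 3 min; 15 concentrations, triplicate.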

[3] = G protein-coupled receptor (GPCR) small molecule agonists, calcium flux assay: HEK293 wild type cell line counter screen (AID 1920065)
Outline: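 Non-specific calcium responders were flagged by adding DMSO-dissolved compounds to dye-loaded cells and reading 480/540 nm fluorescence each second for 3 min; ATP served as positive control.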

[4] = p53 small molecule agonists, cell-based qHTS assay with human liver microsomes (AID 1963577)
Outline: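 Compounds act here after metabolic activation: human liver microsomes and NADPH, both at 0.5 mg/mL final, were co-added to p53RE-bla cells. Incubation ran 16 h at 37 C, followed by LiveBLAzer detection.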

[5] = p53 small molecule agonists, cell-based qHTS assay with rat liver microsomes (AID 1963578)
Outline: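 Read-out is beta-lactamase reporter fluorescence (LiveBLAzer, 2 h, room temperature, dark) in p53RE-bla cells treated 16 h at 37 C with compound, rat liver microsomes and NADPH, both 0.5 mg/mL final.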

[6] = p53 small molecule agonists, cell-based qHTS assay with human liver microsomes: qHTS cell viability counter screen (AID 1963579); note: nearly all actives have a fitted effect of over 45% in size
Outline: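 Cells carrying the p53 response-element beta-lactamase reporter are treated for 16 h at 37 C with test compounds in the presence of human liver microsomes and NADPH (both 0.5 mg/mL final); ATP-based CellTiter-Glo luminescence then reports viability.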

[7] = p53 small molecule agonists, cell-based qHTS assay with rat liver microsomes: qHTS cell viability counter screen (AID 1963580); note: nearly all actives have a fitted effect of over 45% in size
Outline: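 Cytotoxicity counter screen: intracellular ATP read by CellTiter-Glo luminescence in the p53 reporter wells. HCT-116 p53RE-bla cells were treated for 16 h at 37 C alongside rat liver microsomes and NADPH, each 0.5 mg/mL final.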

[8] = p53 small molecule agonists, cell-based qHTS assay: qHTS cell viability counter screen (AID 1963581); note: nearly all actives have a fitted effect of over 45% in size
Outline: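 Multiplexed with the reporter read, a CellTiter-Glo step (30 min, room temperature) gauges ATP-based viability of HCT-116 p53RE-bla cells after 16 h compound incubation at 37 C.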

[9] = p53 small molecule agonists, cell-based qHTS assay (AID 1963582; active = well fitted activation curve with a large enough effect in the signal ratio in the repeat runs, not every such curve was filed as active; the % refers to the signal ratio)
Outline: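 Beta-lactamase reporter cells (p53RE-bla) treated with compounds for 16 h at 37 C; FRET substrate, 2 h, room temperature; fluorescence intensity.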

[10] = molecular target: 5-hydroxytryptamine receptor 2A (Homo sapiens) (UniProt P28223); experiment: 5-hydroxytryptamine receptor 2A (HTR2A) small molecule agonists, cell-based qHTS assay (AID 1963587); note: nearly all actives have a fitted effect of over 30% in size
Outline: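 Kinetic calcium-flux fluorescence (2 min, 1 sec intervals) after compound addition in agonist mode. HTR2A-CHO cells were cultured 18 h, then dye-loaded 1 h at 37 C.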

[11] = molecular target: Muscarinic acetylcholine receptor M1 (Homo sapiens) (UniProt P11229); experiment: Cholinergic receptor muscarinic 1 (CHRM1) small molecule antagonists, cell-based qHTS assay (AID 1963588); note: nearly all actives have a fitted effect of over 40% in size; note: potency is the fitted concentration of half-maximal effect
Outline: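 Compounds were tested at 15 concentrations in three independent runs. Dye-loaded CHRM1-CHO cells were exposed 5 min at room temperature before stimulation by acetylcholine added at 50nM. Intracellular calcium was read kinetically on FDSS for 3 min.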

[12] = molecular target: Muscarinic acetylcholine receptor M1 (Homo sapiens) (UniProt P11229); experiment: Cholinergic receptor muscarinic 1 (CHRM1) small molecule agonists, cell-based qHTS assay (AID 1963589); note: nearly all actives have a fitted effect of over 35% in size
Outline: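 qHTS, 15-point titration, 3 independent runs: compounds pin-transferred onto dye-loaded CHRM1-CHO cells (human M1), calcium fluorescence followed every second to detect agonism.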

[13] = cAMP Responsive Elements (CRE) small molecule agonists, cell-based qHTS assay (AID 1963590)
Outline: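 Quantitative HTS for CRE agonists: HEK 293T CRE-bla cells, overnight plating, 3 h compound incubation at 37 C/5% CO2, then 2 h room-temperature LiveBLAzer B/G FRET substrate loading.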

[14] = cAMP Responsive Elements (CRE) small molecule antagonists, cell-based qHTS assay (AID 1963591; active = well fitted inhibition curve with a large enough effect in the signal ratio in the repeat runs, not every such curve was filed as active; the % refers to the signal ratio)
Outline: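 Fluorescence intensity from cleaved LiveBLAzer B/G substrate (2 h, room temperature) quantified CRE-bla activity in HEK 293T cells exposed 3 h to compound with 0.25 uM final NKH477.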

[15] = molecular target: Beta-2 adrenergic receptor (Homo sapiens) (UniProt P07550); experiment: Adrenergic beta2 receptor (ADRB2) small molecule antagonists, cell-based qHTS assay (AID 1963592); note: nearly all actives have a fitted effect of over 50% in size; note: potency is the fitted concentration of half-maximal effect; for activity change, negative = inhibition: series mostly up to about 92 µM
Outline: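 Assay format: CHO-ADRB2 cells, 18-20hr seeding at 37C/5% CO2, then compound plus 1nM isoproterenol agonist mix for 0.5hr RT. Homogeneous time-resolved fluorescence cAMP detection after 1hr, expressed as 665/615 nm ratio.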

[16] = molecular target: D(2) dopamine receptor (Homo sapiens) (UniProt P14416); experiment: Dopamine D2 receptor (DRD2) small molecule agonists, cell-based qHTS assay (AID 1963594); note: nearly all actives have a fitted effect of over 35% in size
Outline: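 cAMP accumulation in DRD2-HEK293 cells measured by HTRF after 1 h detection; compounds added 10 min before NKH477 (200nM […]) forskolin-analogue stimulation, 30 min at room temperature, with Ro20-1724 present at 0.1 mM final.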

[17] = molecular target: D(2) dopamine receptor (Homo sapiens) (UniProt P14416); experiment: Dopamine D2 receptor (DRD2) small molecule antagonists, cell-based qHTS assay (AID 1963595; active = well fitted inhibition curve with a large enough effect in the signal ratio in the repeat runs, with a control signal flat; the % refers to the signal ratio)
Outline: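 Cells were plated and grown for 24 h at 37 °C. Ro20-1724 (0.1 mM final) went in first, then compound for 10 min. NKH477 (200 nM) with quinpirole (12 nM) followed for 30 min at RT, then HTRF detection reagents for 1 h.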

[18] = molecular target: KiSS-1 receptor (Homo sapiens) (UniProt Q969F8); experiment: Human kisspeptin (KISS1R) small molecule agonists, calcium flux assay in KISS1R-HEK293 cells (AID 1920064; active = well fitted curve in the direction sought with a large enough effect in the repeat runs; an effect the other way counts as inactive or inconclusive)
Outline: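 Triplicate 15-concentration series were applied to dye-loaded human KISS1R HEK293 cells, and agonist-evoked calcium fluorescence was captured for 3 min.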

[19] = molecular target: 5-hydroxytryptamine receptor 2A (Homo sapiens) (UniProt P28223); experiment: 5-hydroxytryptamine receptor 2A (HTR2A) small molecule antagonists, cell-based qHTS assay (AID 1963586); note: nearly all actives have a fitted effect of over 45% in size; note: potency is the fitted concentration of half-maximal effect
Outline: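 CHO cells stably expressing human HTR2A were plated for 18 h at 37 C, then loaded with calcium dye for 1 h. Compounds were preincubated 5 min at room temperature before DOI (4 nM solution) was added. Kinetic fluorescence was read for 3 min.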

[20] = molecular target: Beta-2 adrenergic receptor (Homo sapiens) (UniProt P07550); experiment: Adrenergic beta2 receptor (ADRB2) small molecule agonists, cell-based qHTS assay (AID 1963593);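 note: CHO cells stably overexpressing human ADRB2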
Outline: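 CHO cells stably over-expressing ADRB2 were plated overnight at 37C, then dosed with compounds plus a stimulation mix containing 100uM IBMX and 25uM Ro-20-1724 for 0.5hr at room temperature. cAMP was measured by HTRF competition, 1hr.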
% is set by controls: 0 for no effect and ±100 for the full control effect.

D(2) dopamine receptor (Homo sapiens), sequence (P14416 whole entry, looked up): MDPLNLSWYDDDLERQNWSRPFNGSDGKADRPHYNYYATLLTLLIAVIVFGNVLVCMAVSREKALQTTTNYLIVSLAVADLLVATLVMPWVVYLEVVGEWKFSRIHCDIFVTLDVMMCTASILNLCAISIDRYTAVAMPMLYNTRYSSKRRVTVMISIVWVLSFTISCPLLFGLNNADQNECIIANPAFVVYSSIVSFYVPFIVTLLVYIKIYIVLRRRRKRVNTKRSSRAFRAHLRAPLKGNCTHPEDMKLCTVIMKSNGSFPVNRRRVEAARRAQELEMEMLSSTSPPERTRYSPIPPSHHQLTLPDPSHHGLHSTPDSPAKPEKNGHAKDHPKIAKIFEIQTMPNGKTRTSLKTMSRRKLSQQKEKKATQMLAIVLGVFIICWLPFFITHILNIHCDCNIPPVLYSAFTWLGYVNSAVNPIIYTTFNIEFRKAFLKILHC
Muscarinic acetylcholine receptor M1 (Homo sapiens), sequence (P11229 whole entry, looked up): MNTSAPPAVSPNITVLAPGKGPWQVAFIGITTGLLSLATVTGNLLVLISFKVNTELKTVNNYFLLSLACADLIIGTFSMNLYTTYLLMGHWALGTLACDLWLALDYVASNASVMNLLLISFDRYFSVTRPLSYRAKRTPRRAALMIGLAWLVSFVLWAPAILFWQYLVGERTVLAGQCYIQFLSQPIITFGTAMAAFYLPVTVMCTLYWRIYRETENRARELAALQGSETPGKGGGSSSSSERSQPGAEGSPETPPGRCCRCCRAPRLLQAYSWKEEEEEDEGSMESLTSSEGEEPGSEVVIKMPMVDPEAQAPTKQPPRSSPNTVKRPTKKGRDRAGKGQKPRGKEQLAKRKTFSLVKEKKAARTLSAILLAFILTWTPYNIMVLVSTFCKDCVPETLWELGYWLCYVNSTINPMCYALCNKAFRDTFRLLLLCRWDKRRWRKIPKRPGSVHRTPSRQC
5-hydroxytryptamine receptor 2A (Homo sapiens), sequence (P28223 whole entry, looked up): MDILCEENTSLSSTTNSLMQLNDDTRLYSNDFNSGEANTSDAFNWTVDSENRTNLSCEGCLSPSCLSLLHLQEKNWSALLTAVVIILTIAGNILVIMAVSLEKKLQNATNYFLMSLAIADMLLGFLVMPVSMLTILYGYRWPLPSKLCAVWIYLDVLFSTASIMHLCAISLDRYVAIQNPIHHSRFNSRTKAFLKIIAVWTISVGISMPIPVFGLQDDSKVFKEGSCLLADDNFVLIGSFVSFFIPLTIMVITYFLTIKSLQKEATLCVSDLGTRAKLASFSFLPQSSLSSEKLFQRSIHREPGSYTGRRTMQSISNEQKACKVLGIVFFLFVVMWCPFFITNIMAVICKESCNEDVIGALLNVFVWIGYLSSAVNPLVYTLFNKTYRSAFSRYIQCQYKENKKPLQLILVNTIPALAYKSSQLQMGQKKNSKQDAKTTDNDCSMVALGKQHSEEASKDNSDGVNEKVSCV
KiSS-1 receptor (Homo sapiens), sequence (Q969F8 whole entry, looked up): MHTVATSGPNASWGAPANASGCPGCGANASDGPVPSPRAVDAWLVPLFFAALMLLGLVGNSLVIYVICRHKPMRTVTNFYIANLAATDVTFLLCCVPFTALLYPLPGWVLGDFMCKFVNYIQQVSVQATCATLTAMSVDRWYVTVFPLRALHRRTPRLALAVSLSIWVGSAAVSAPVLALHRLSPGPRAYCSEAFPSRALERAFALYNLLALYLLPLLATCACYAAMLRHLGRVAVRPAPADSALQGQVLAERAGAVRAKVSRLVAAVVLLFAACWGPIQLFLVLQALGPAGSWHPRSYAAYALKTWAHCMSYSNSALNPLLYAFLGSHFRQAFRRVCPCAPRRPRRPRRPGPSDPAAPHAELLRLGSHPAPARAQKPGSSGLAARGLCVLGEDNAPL
Beta-2 adrenergic receptor (Homo sapiens), sequence (P07550 whole entry, looked up): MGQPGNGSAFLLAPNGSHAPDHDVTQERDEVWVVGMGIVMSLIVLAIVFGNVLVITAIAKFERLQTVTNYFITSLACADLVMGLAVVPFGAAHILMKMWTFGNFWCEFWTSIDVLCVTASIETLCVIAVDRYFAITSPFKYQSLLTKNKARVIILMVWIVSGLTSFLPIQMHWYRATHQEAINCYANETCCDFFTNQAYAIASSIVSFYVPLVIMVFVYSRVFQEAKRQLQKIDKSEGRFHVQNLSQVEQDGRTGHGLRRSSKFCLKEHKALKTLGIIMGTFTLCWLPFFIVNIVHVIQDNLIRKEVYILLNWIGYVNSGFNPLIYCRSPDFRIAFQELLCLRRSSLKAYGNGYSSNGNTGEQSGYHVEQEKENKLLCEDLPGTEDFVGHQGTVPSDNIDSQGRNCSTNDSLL
Gonadotropin-releasing hormone receptor (Homo sapiens), sequence (P30968 whole entry, looked up): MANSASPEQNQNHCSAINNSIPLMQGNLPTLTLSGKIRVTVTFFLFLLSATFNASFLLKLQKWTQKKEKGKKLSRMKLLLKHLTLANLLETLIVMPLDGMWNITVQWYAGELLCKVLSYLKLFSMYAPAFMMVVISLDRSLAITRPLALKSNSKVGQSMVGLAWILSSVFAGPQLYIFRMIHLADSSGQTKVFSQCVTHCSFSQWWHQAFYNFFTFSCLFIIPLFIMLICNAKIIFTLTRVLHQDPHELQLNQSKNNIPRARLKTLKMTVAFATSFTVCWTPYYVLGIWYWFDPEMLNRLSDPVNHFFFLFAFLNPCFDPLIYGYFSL

C[C@@H](O)[C@H](N)C(=O)O
inactive: activity change, negative = cytotoxicity [1] 1.84% [at 19 µM] | activity change [2] -1.37% [at 11.8 µM, hits give high values] | activation [3] -0.289% [at 11.8 µM] | activation [4] 1.89% [at 13.5 µM] | activation [5] 3.27% [at 13.6 µM] | activity change, negative = cytotoxicity [6] 12.8% [at 13.5 µM] | activity change, negative = cytotoxicity [7] -1.12% [at 13.5 µM] | activity change, negative = cytotoxicity [8] 3.28% [at 13.5 µM] | activation [9] -0.75% [at 13.5 µM] | activation [10] 1.14% [at 15.9 µM] | activity, negative = inhibition [11] -1.65% [at 12.6 µM] | activation [12] -0.0423% [at 15.8 µM] | activation [13] -0.0351% [at 19 µM] | activity change, negative = inhibition [14] 5.26% [at 18.9 µM] | activity change, negative = inhibition [15] 2.52% [at 19 µM] | activation [16] 17.6% [at 19 µM] | activity change, negative = inhibition [17] -2.84% [at 18.9 µM]

Oc1cc(O)c(Cl)cc1Cl
inactive: Potency [1] | Potency [2] | outcome [18] | outcome [3] | Potency [5] | Potency [6] | Potency [7] | Potency [8] | Potency [9] | Potency [19] | Potency [10] | Potency [11] | Potency [12] | Potency [13] | Potency [14] | Potency [16] | Potency [17]

O=c1c(-c2ccccc2)c1-c1ccccc1
inactive: Potency [2] | outcome [18] | outcome [3] | Potency [4] | Potency [6] | Potency [7] | Potency [19] | Potency [10] | Potency [11] | Potency [12] | Potency [15] | Potency [16] | Potency [17]
active: Potency [1] 1190 nM

C1COC(NC(C2CC2)C2CC2)=N1
inactive: Potency [2] | outcome [18] | outcome [3] | Potency [4] | Potency [5] | Potency [6] | Potency [7] | Potency [8] | Potency [9] | Potency [10] | Potency [11] | Potency [12] | Potency [13] | Potency [15] | Potency [20] | Potency [16] | Potency [17]

Cc1ccc(S(=O)(=O)NC(=O)NN2CC3CCCC3C2)cc1 (configuration not stated)
inactive: Potency [2] | outcome [18] | outcome [3] | Potency [4] | Potency [5] | Potency [6] | Potency [7] | Potency [8] | Potency [9] | Potency [13] | Potency [14] | Potency [15] | Potency [20] | Potency [16] | Potency [17]

COc1cc2nc(Cl)nc(N)c2cc1OC
inactive: Potency [2] | outcome [18] | outcome [3] | Potency [4] | Potency [5] | Potency [6] | Potency [7] | Potency [8] | Potency [9] | Potency [19] | Potency [10] | Potency [11] | Potency [12] | Potency [14] | Potency [15] | Potency [17]

O=C1OC(=O)c2cccc3cccc1c23
inactive: Potency [2] | outcome [18] | outcome [3] | Potency [4] | Potency [5] | Potency [6] | Potency [7] | Potency [8] | Potency [9] | Potency [19] | Potency [10] | Potency [11] | Potency [12] | Potency [13] | Potency [14] | Potency [15] | Potency [16] | Potency [17]

CCN(CC)C(=O)Nc1ccc(OCC(O)CNC(C)(C)C)c(C(C)=O)c1 (configuration not stated)
active: Potency [15] 47.3 nM
inactive: Potency [2] | outcome [18] | outcome [3] | Potency [4] | Potency [5] | Potency [6] | Potency [7] | Potency [8] | Potency [9] | Potency [19] | Potency [10] | Potency [11] | Potency [12] | Potency [13] | Potency [14] | Potency [17]

CC(=O)CCc1ccc(O)cc1
inactive: Potency [2] | outcome [18] | outcome [3] | Potency [4] | Potency [5] | Potency [6] | Potency [7] | Potency [8] | Potency [9] | Potency [19] | Potency [10] | Potency [11] | Potency [12] | Potency [13] | Potency [15] | Potency [16] | Potency [17]

CCN(CC)CCOCCOC(=O)C1(c2ccccc2)CCCC1
active: Potency [11] 130 nM
inactive: Potency [2] | outcome [18] | outcome [3] | Potency [4] | Potency [5] | Potency [6] | Potency [7] | Potency [8] | Potency [9] | Potency [10] | Potency [12] | Potency [13] | Potency [14] | Potency [15] | Potency [20] | Potency [16] | Potency [17]

COCCOC(=O)C1=C(C)NC(C)=C(C(=O)OC/C=C/c2ccccc2)C1c1cccc([N+](=O)[O-])c1 (configuration not stated)
inactive: Potency [2] | outcome [18] | outcome [3] | Potency [4] | Potency [5] | Potency [6] | Potency [7] | Potency [8] | Potency [19] | Potency [10] | Potency [11] | Potency [13] | Potency [14] | Potency [15] | Potency [16] | Potency [17]

CC(NN)c1ccccc1 (configuration not stated)
inactive: activity change [2] -0.677% [at 11.8 µM, hits give high values] | activation [18] -0.175% [at 15.8 µM] | activation [3] -1.16% [at 11.8 µM] | activation [4] -2.41% [at 13.5 µM] | activation [5] -0.8% [at 13.6 µM] | activity change, negative = cytotoxicity [6] -4.08% [at 13.5 µM] | activity change, negative = cytotoxicity [7] 2.75% [at 13.5 µM] | activity change, negative = cytotoxicity [8] 23.1% [at 13.5 µM] | activation [9] -1.5% [at 13.5 µM] | activity, negative = inhibition [19] 14.8% [at 12.7 µM] | activation [10] 1.19% [at 15.9 µM] | activity, negative = inhibition [11] 10.3% [at 12.6 µM] | activation [13] -0.272% [at 19 µM] | activity change, negative = inhibition [14] -6.39% [at 18.9 µM] | activity change, negative = inhibition [15] 10.7% [at 19 µM] | Potency [20] | activation [16] 12.1% [at 19 µM] | activity change, negative = inhibition [17] 4.23% [at 18.9 µM]

CN(C)CCC=C1c2ccccc2C=Cc2ccccc21
active: Potency [19] 818 nM
inactive: Potency [2] | outcome [18] | outcome [3] | Potency [4] | Potency [5] | Potency [6] | Potency [7] | Potency [8] | Potency [10] | Potency [11] | Potency [12] | Potency [13] | Potency [14] | Potency [16]

O=C(O)/C=C/c1ccc(/C=C/C(=O)O)cc1
inactive: Potency [2] | outcome [18] | outcome [3] | Potency [4] | Potency [5] | Potency [6] | Potency [7] | Potency [8] | Potency [9] | Potency [19] | Potency [11] | Potency [12] | Potency [13] | Potency [14] | Potency [15] | Potency [16] | Potency [17]
